Source: PubChem
Rows were chosen to be rich in hits. Some 2.1% of all compounds tested hit in one or more screens of this group.
PGC1a acetyl inh = modulators of PGC1a acetylation; U2OS PGC1a acetylation, AlphaScreen anti-acetyl-lysine; with virally co-expressed GCN5 acetyltransferase; inhibition, % at 15.6 µM; actives 0.17% (n = 350,000); AID 651687;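 active means every replicate shows inhibition of at least 40%; inconclusive means mean inhibition at least 40% but some replicate below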
GSIS activator = GLuc luminescence reporter in INS-1E cells, primary screen for activators of glucose-dependent secretion of insulin. actives 0.61% (n = 370,000). activation, % at 16.6 µM. INS-1E GLuc reporter insulin secretion, 2-3 h. AID 743287;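 active means lowest replicate activation of at least 40%, so every replicate reaches that level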
NSD2 inh = NSD2 (human) methyltransferase inhibition; inhibition, % at 12.5 µM; O96028; NSD2 peptide methylation, AlphaScreen, 120 min; actives 0.54% (n = 310,000); in the data active means inhibition above about 50%
Target sequence (O96028 whole entry, looked up): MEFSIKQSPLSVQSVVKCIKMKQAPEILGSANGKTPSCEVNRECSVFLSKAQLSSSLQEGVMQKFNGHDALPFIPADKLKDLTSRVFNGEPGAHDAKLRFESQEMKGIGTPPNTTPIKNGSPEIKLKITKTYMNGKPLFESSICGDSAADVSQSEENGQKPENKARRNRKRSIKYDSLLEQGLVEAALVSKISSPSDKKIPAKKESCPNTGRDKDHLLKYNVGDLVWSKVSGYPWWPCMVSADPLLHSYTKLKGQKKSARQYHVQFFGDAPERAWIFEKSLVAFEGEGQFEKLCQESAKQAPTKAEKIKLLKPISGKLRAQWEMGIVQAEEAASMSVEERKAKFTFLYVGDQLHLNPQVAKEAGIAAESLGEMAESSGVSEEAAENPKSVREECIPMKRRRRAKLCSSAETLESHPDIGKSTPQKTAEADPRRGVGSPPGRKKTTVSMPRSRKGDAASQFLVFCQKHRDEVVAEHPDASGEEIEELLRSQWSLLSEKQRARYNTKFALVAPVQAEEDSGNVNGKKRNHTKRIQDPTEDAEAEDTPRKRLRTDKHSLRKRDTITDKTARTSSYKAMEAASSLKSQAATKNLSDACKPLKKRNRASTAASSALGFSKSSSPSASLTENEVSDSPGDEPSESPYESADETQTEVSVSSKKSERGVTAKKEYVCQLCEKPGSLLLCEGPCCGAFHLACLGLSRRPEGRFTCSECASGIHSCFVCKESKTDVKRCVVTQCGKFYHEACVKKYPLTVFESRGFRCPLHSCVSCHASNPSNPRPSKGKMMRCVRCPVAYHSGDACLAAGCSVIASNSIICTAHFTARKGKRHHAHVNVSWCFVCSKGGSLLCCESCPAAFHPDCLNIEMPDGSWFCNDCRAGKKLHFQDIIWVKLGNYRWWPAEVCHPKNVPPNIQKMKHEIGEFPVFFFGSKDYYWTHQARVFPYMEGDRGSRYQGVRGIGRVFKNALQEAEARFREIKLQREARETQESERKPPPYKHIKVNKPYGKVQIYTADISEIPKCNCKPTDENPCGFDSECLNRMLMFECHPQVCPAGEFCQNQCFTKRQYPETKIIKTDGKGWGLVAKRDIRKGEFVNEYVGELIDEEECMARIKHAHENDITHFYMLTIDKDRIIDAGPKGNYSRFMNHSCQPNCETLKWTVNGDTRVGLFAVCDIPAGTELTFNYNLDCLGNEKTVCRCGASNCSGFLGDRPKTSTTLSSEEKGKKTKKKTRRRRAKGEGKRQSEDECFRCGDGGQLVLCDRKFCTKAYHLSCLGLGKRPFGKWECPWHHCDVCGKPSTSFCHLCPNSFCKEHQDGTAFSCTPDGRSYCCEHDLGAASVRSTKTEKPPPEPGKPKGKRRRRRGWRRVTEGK
HIV Env fusion = inhibitors of HIV Env-mediated cell fusion. inhibition, % at 12.3 µM. HeLa-JRFL Env/CEM21 cell fusion, luciferase. actives 1.1% (n = 360,000). AID 651610;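 active means mean replicate inhibition score of at least 50 and every replicate individually at or above 50; inconclusive means only one of the two criteria met; inactive means mean below 50 and not all replicates reaching 50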
AF4-AF9 inh = inhibitors of human MLL-AF4/AF9 interaction | P42568 | AlphaScreen, biotin-AF4 peptide binding to FLAG-AF9 | inhibition, % at 10 µM | actives 0.47% (n = 350,000) | AID 651704;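 active means every replicate reaching a set inhibition limit, whatever the replicate mean, cut at about 25% in these data; inconclusive means mean inhibition reaches that limit but some replicates miss it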
Hits are given with their value; 0 = inactive; ? = inconclusive; - = no result shown; [ ] = remark or other dose.

SMILES	PGC1a acetyl inh	GSIS activator	NSD2 inh	HIV Env fusion	AF4-AF9 inh
Cc1cccc(S(=O)(=O)NC2CCCCCCC2)c1	0	0	0	0	0
CC(C)[C@@H]1CC[C@@H](C)C[C@H]1OC(=O)C[n+]1cc(-c2ccc(Cl)cc2)n2c1CCCCC2	0	-	-	83	0
CN(C)S(=O)(=O)c1cccc(-n2sc3ccccc3c2=O)c1	0	65	-	0	-
COc1cc(CNc2ncc(-c3ccc(Br)cc3)n2C)cc(OC)c1O	0	0	0	0	25
C=CCn1c(-c2csc(-c3ccc(Cl)cc3)n2)n[nH]c1=S	0	-	0	-	-
C=CCn1c(-c2csc(-c3ccccc3)n2)n[nH]c1=S	0	0	0	-	-
O=C(Nc1ccc(F)cc1)Nc1ccc2c(c1)[C@@H]1C[C@H](CC(=O)N3CCCCC3)O[C@@H](CO)[C@@H]1O2	0	0	-	75[16.7 µM]	-
Cc1ccc(Cn2c(N)nc3ccccc32)cc1	0	0	0	59	0
O=C(OC1CCOC1=O)c1cc(-c2ccccc2)nc2ccccc12 (stereo not given)	-	-	0	0	-
C[C@H]1CN([C@@H](C)CO)C(=O)c2cccc(NC(=O)Nc3cccc4ccccc34)c2O[C@H]1CN(C)Cc1ccc(C(=O)O)cc1	0	0	-	0	0
CC(C)N(Cc1nc(-c2ccccc2)no1)C(=O)CN(C)S(=O)(=O)c1ccc(Br)cc1	0	-	0	70	-
CC1CN(S(=O)(=O)c2cc(C(=O)NC(C)c3cccnc3)ccc2Cl)CC(C)O1 (stereo not given)	0	43	0	0	0
CC(=O)c1ccc(N2CCN(C(=O)CCS(=O)(=O)c3ccc4c(c3)CCN4C(C)=O)CC2)cc1	0	0	0	0	0
Clc1ccc(CN2CCN(c3ncnc4scc(-c5cccs5)c34)CC2)cc1	0	-	0	66	-
O=S(=O)(NCC1CCCO1)c1ccc(Oc2ccccc2)cc1 (stereo not given)	0	0	0	57	-
CCOc1ccccc1CNC(c1ccccc1)c1ccccc1	-	88	0	0	0
Cc1ccc(S(=O)(=O)N2CCCC2)cc1C(=O)O	59	-	-	0	-
N=C(N)SCc1cn(-c2ccccc2)nc1-c1ccc(Br)cc1	0	0	0	?	33
NC(=O)N(CCC(=O)O)c1ccccc1	-	0	0	0	-
COc1ccc2c3c([nH]c2c1)[C@H](CO)N(C(=O)C1CCC1)CC31CCN(S(C)(=O)=O)CC1	-	0	-	-	0
C[C@H](CO)N1C[C@H](C)[C@@H](CN(C)Cc2ccccc2)Oc2ccc(N(C)C)cc2C1=O	0	0	-	0	0
COC(=O)[C@]12C[C@H](CC(=O)N3CCOCC3)C(=O)N(CCC3=CCCCC3)C1=C[C@H](C(C)(C)C)O[C@@H]2C	-	-	-	?	0
COc1ccc(CNc2ncc(-c3ccc(F)cc3)n2C)cc1OC	0	0	0	0	0
CCCCC(=O)Oc1cc(C)[nH]c(=O)c1[N+](=O)[O-]	-	0	0	0	0
COc1ccccc1CNC(c1ccccc1)c1ccccc1	0	0	0	0	0
SMILES	PGC1a acetyl inh	GSIS activator	NSD2 inh	HIV Env fusion	AF4-AF9 inh
COc1ccc(Cc2c(-c3ccco3)nc3c(C)cc(Br)cn23)c(C)c1	0	-	-	73	0
CCCn1nc(C(=O)NNC(=O)c2ccc(OC(F)F)cc2)c2ccccc2c1=O	0	0	0	-	0
CC(=O)N1CCN(Cc2nc3cc(NC(=O)COc4ccccc4)ccc3n2C)CC1	-	0	0	0	0
Nc1cc2c(cc1Br)[nH]c(=O)c1ccccc12	0	-	-	83	0
Cc1ccc(S(=O)(=O)Nc2cccc3c2O[C@@H](CN(C)Cc2ccc(Cl)c(Cl)c2)[C@@H](C)CN([C@H](C)CO)C3=O)cc1	0	0	-	86.7[16.7 µM]	-
CCCCCCCn1c2c(c(=N)c3c1CCC3)CCCC2	0	-	0	71.8	0
Cc1cc(C)nc(/N=C(\N)Nc2ccc(CC(=O)OC(C)C)cc2)n1	0	-	-	67.6	0
CCCCCCN1C[C@H](O)[C@@H](n2cc(-c3ccc(F)cc3)nn2)C[C@@H]1c1ccc(Cl)cc1	0	0	-	0	0
COc1ccc(CNC(=O)C(c2ccncc2)N(C(=O)Cc2cccs2)c2ccccc2)cc1 (stereo not given)	-	0	0	0	0
Cc1ccc(S(=O)(=O)N2CCN(C(=O)CSc3ncn[nH]3)CC2)c(C)c1	-	0	0	0	0
OCC1OC(n2cnc3c(NCc4ccco4)ncnc32)C(O)C1O (stereo not given)	-	-	-	70	0
Fc1ccc(-c2nnc(CN3CCN(c4ncc(C(F)(F)F)cc4Cl)CC3)o2)cc1	0	-	-	68.3	-
O=C(Cc1ccc(NC(=O)C2CCCN(C(=O)c3ccccc3)C2)cc1)Nc1cccc(C(=O)N2CCCCC2)c1 (stereo not given)	-	79.4	-	0	-
CCOC(=O)N1CCN(S(=O)(=O)c2ccc(C(=O)NNc3nc4c(C)cccc4s3)cc2)CC1	0	-	-	60	0
CCn1c(CCn2c3ccccc3c3ccccc32)n[nH]c1=S	0	0	0	0	-
Cc1onc(-c2ccccc2)c1C(=O)NC(=S)NNC(=O)c1ccc(O)cc1	-	0	0	69	-
COc1ccc(N(C(=O)Cc2cccs2)C(C(=O)NC2CCCC2)c2ccncc2)cc1OC (stereo not given)	0	0	0	0	0
Nc1nc(Cl)nc2c1ncn2C1OC(CO)C(O)C1O (stereo not given)	0	0	-	-	0
C[C@@H]1CN([C@@H](C)CO)C(=O)c2cc(/C=C/c3ccccc3)cnc2O[C@@H]1CN(C)S(=O)(=O)c1cccs1	0	0	-	0	0
C[C@@H]1CCCCO[C@@H](CN(C)Cc2ccc(C(F)(F)F)cc2)[C@H](C)CN([C@H](C)CO)C(=O)c2cc(N(C)C)ccc2O1	0	0	-	0	40.1
O=C(OCc1ccccc1)Oc1cncc(C(=O)O)c1	0	0	0	0	-
CCCCNC(=O)CSc1nc2ccccc2n1S(=O)(=O)c1ccc(Br)cc1	-	0	0	-	-
C[C@@H]1CCCCO[C@H](CN(C)Cc2ccc(Cl)c(Cl)c2)[C@H](C)CN([C@@H](C)CO)C(=O)c2cc(NS(=O)(=O)c3ccccc3)ccc2O1	0	0	-	57.1[16.7 µM]	0
COc1ccc2c3c([nH]c2c1)[C@@H](CO)N(C(=O)Nc1cccc(F)c1)CC31CN(S(=O)(=O)c2cccc(C)c2)C1	-	0	-	80[16.7 µM]	0
C=CCN=c1scc(-c2ccc(F)cc2)n1/N=C/c1ccccn1	-	0	0	0	0
SMILES	PGC1a acetyl inh	GSIS activator	NSD2 inh	HIV Env fusion	AF4-AF9 inh
O=C(CSc1c(Cl)cccc1Cl)NC1CCCc2ccccc21 (stereo not given)	?	41	0	0	0
COc1cccc(/C=N/NC(=O)c2cnn(-c3ccccc3)c2N)c1	-	0	0	0	0
CC(=NNC(=S)Nc1ccccc1)c1ccccn1	-	0	0	0	0
Cc1ccc(S(=O)(=O)N(C)C[C@H]2Oc3ncc(Br)cc3C(=O)N([C@@H](C)CO)C[C@H]2C)cc1	0	0	-	0	0
CN1C[C@@H]2[C@H](c3ccccc31)[C@H](CO)N2C(=O)C1CC1	0	0	-	-	0
COc1ccc(S(=O)(=O)Nc2ccc3c(c2)CC(=O)N([C@H](C)CO)C[C@H](C)[C@H](CN(C)S(=O)(=O)c2ccc(OC)cc2)O3)cc1	0	0	-	56[16.7 µM]	0
